Measured values published in PubChem BioAssay (NCATS).
Several values for one entry are separate records, joined by “and”; a condition that tells them apart may be missing. Equal values may be shown once. Inconclusive results are not listed. Activity calls are given as the source filed them. Calls come from the whole dose curve; as a rule, active = well fitted curve in either direction with a large enough effect (not every such curve was filed as active); inconclusive = small, poorly fitted or top-dose-only effect, or another doubt; inactive = flat fitted curve, though single readings scatter.

Assay: Stat Signaling Pathway (AID 446);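 note: SIE-controlled beta-lactamase reporter measured as 460/530 nm FRET emission ratio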
Details: ME-180 (cervical carcinoma) SIE beta-lactamase reporter, IL-6 stimulated, 5 h; at 38 µM (top of the series)
Summary of the method: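 Normalization used AC90 stimulation (300 pM IL-6) and AC90 inhibition (125 nM pan-JAK inhibitor at 40 pM IL-6). The underlying signal is SIE-driven beta-lactamase in ME-180 cells after 5 h IL-6 exposure with compound.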
% is set by controls: 0 for no effect and ±100 for the full control effect.

Row | Structure (SMILES) | activity, negative = inhibition
1 | COC(=O)C1=C(C)NC(C)=C(C(=O)OC)C1c1ccccc1[N+](=O)[O-] | -13.9% (inactive)
2 | CCCn1cnc2c1c(=O)n(CCCCC(C)=O)c(=O)n2C | 10.7% (inactive)
3 | COc1ccc(Cl)cc1C(=O)NCCc1ccc(S(=O)(=O)NC(=O)NC2CCCCC2)cc1 | 4.48% (inactive)
4 | CC1=C(CC(=O)O)c2cc(F)ccc2/C1=C\c1ccc(S(C)(=O)=O)cc1 | -25.4% (inactive)
5 | Cc1cc(N)c2ccccc2[n+]1CCCCCCCCCC[n+]1c(C)cc(N)c2ccccc21 | -10.8% (inactive)
6 | CCN(CC)CCNC(=O)c1cc(Cl)c(N)cc1OC | -26.6% (inactive)
7 | CC(C)NC[C@H](O)c1ccc(O)c(O)c1 | -27.8% (inactive) and -1.34% (inactive) and -7.26% (inactive)
8 | CC(C)C(=O)c1c(C(C)C)nn2ccccc12 | 2.52% (inactive)
9 | CNCCCC1c2ccccc2C=Cc2ccccc21 | -9.63% (inactive)
10 | N=c1c[n+](N2CCOCC2)[n-]o1 | -10.2% (inactive)
11 | Nc1cc(=O)[nH]c(N)n1 | 1.02% (inactive)
12 | CC1=C(CC(=O)O)c2cc(F)ccc2/C1=C\c1ccc(S(C)=O)cc1 (stereo not given) | 9.67% (inactive)
13 | OCCN1CCN(CCCN2c3ccccc3Sc3ccc(Cl)cc32)CC1 | -28.9% (inactive)
14 | CCN(CC)CCOC(=O)C1(C2CCCCC2)CCCCC1 | -26% (inactive)
15 | NC1CCN(c2cccc(Cl)n2)CC1 | -14.3% (inactive)
